# Laboratory results from PubChem BioAssay (NCI).
# About 83,000 compounds went through this panel and 20% of them were active in at least one assay; those are over-represented in the sample as a whole.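 The endpoint reported here, percent growth, reads 100 for growth as untreated, 0 for no net growth and -100 for all cells dead.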 Unmarked numbers belong to inactive results. Calls of active or inactive are those of the source. The calls were made as follows: active = growth percent below 10; inactive = the rest.
# System: MDA-MB-231 breast
# Test: NCI-60 one-dose screen, 48 h (100 = growth as untreated, 0 = no growth, -100 = all killed)
# Details: 10 µM
row,SMILES,growth
1,C=C1CCC2C3(C)COC(c4cc(F)cc(F)c4)OC3CCC2(C)C1C/C=C1/C(=O)OCC1O (centres undefined),-63.7% (active)
2,Cc1cc(C(F)(F)F)ccc1C(=O)Nc1sc2c(c1C#N)CCC(=O)C2,-73.4% (active)
3,N#Cc1c(Cl)nc(SCc2ccc(F)cc2)nc1-c1ccc(F)cc1,94.6%

# System: RXF 393 renal
# Test: as above
# Details: 10 µM
row,SMILES,growth
1,COc1ccc(N2N=C(c3ccc4c(c3)OCCO4)CC2c2cccc(NC(=O)CCCNS(=O)(=O)c3ccc(F)cc3)c2)cc1 (centres undefined),68.1%
2,COc1cc(/C=N/NC(=O)c2ccc3nc(-c4ccc(Cl)cc4)[nH]c3c2)cc(OC)c1OC,-84.3% (active)
3,O=C(N=Nc1c(O)[nH]c2ccc(Br)cc12)c1ccc2nc(-c3ccccc3)[nH]c2c1,-79.7% (active)
4,COc1ccccc1[C@H]1C(C(=O)c2ccc(Cl)cc2)C2(N[C@@H]1c1ccccc1)C(=O)Nc1ccc(Cl)cc12 (some centres undefined),-29.4% (active)
5,O=c1cc(-c2ccccc2)oc2cc(OCCCNCc3ccccc3)cc(O)c12,-56.7% (active)
6,O=C1Nc2cc(-c3ccc(NC(=O)c4cccs4)cc3)ccc2/C1=C/c1ccc[nH]1,73.9%
7,O=C(c1ccc(O)cc1)C1[C@H](c2ccc(Br)cc2)[C@@H](c2ccccc2)NC12C(=O)Nc1ccccc12 (some centres undefined),-16.4% (active)
8,C=C1CCC2C3(C)COC(c4ccccc4F)OC3CCC2(C)C1C/C=C1/C(=O)OCC1O (centres undefined),-68.5% (active)
9,C=C1CCC2C3(C)COC(c4c(F)cccc4F)OC3CCC2(C)C1C/C=C1/C(=O)OCC1O (centres undefined),-72.8% (active)
10,COc1cccc(/C=C2\N=C(C)N(CCc3ccc(S(N)(=O)=O)cc3)C2=O)c1,121%
11,C=C1CCC2C3(C)COC(c4cccc(F)c4)OC3CCC2(C)C1CC(O)C1=CCOC1=O (centres undefined),57.2%
12,Cn1cc(-c2cc(N)n3nc(-c4c[nH]c5ccc(Br)cc45)cc3n2)c2cccnc21,-85.2% (active)
13,C=C1CCC2C3(C)COC(c4c(F)cccc4F)OC3CCC2(C)C1CC(O)C1=CCOC1=O (centres undefined),66.1%
14,Brc1ccc(/C=C/c2n(Cc3ccc4ccccc4c3)c3ccccc3[n+]2Cc2ccc3ccccc3c2)cc1,-83.1% (active)
15,O=C(Nc1ccc(I)cc1)Nc1nc2ccc([N+](=O)[O-])cc2s1,-95.1% (active)
16,O=C(N/N=C/c1ccc(B(O)O)o1)c1[nH]c2ccc(Br)cc2c1-c1ccccc1,1.27% (active)

row,SMILES,growth
1,CONC[C@]1(C)C=C2C(=O)[C@](C)(O)C3(CC3)C(C)=C2[C@H]1O,-85.9% (active)
2,O=C(Nc1cccc(-c2cn(-c3ccc4oc(=O)ccc4c3)nn2)c1)Nc1cc(C(F)(F)F)cc(C(F)(F)F)c1,-5.05% (active)
3,CCCCCCCCCCCCCCCCCCCC(=O)NCCc1c[nH]c2ccc(OC(=O)CCCC(=O)OCCOOCCOOCCOOCCOOCCOOCCOOCCOOCCOOCCOOCCOOCCOOCCOC)cc12,91.3%
4,COc1ccc(/C(C)=N/N=C2C(=O)N(C)c3ccc(Br)cc32)cc1S(N)(=O)=O,57.4%
5,N#Cc1c(NC(=O)c2ccc(C(F)(F)F)cc2C(F)(F)F)sc2c1CCC(=O)C2,-59% (active)
6,CNCc1cccc2c1OCCCCCC[C@@](C)(O)CC1(CC1)S(=O)(=O)c1ccc(cc1)-c1cnc(N)c(n1)C(=O)N2,-94.2% (active)
7,COc1cc(OC(F)(F)F)ccc1C(=O)Nc1sc2c(c1C#N)CCC(=O)C2,22.8%
8,Nc1n[nH]c2cccc(C#Cc3cccc(NC(=O)Nc4cc(C(F)(F)F)cc(C(F)(F)F)c4)c3)c12,-70.9% (active)
9,N#Cc1c(-c2ccc(F)cc2)nc(SCc2ccc([N+](=O)[O-])cc2)nc1N1CCOCC1,9.79% (active)
10,CC1=N/C(=C\c2ccc(N(C)C)cc2)C(=O)N1CCc1ccc(S(N)(=O)=O)cc1,88.9%
11,CN(CCF)c1ccc(/C=C/C(=O)c2ccc(N)cc2O)cc1,82.8%
12,O=C(c1ccc(Cl)cc1)C1[C@H](c2ccccc2Br)[C@@H](c2ccccc2)NC12C(=O)Nc1ccccc12 (some centres undefined),-12.6% (active)
13,O=C(Nc1cc(Cl)cc(Cl)c1)Nc1cc(Cl)cc(Cl)c1,-15.1% (active)
14,O=C(c1ccc(O)cc1)C1[C@H](c2ccc(Br)cc2)[C@@H](c2ccccc2)NC12C(=O)Nc1ccc(Br)cc12 (some centres undefined),-62.9% (active)
15,COc1ccccc1[C@H]1C(C(=O)c2ccc(O)cc2)C2(N[C@@H]1c1ccccc1)C(=O)Nc1ccc(Br)cc12 (some centres undefined),13.5%
